The panel holds about 83,000 compounds, 20% with a hit somewhere; the sample as a whole holds those more often.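 96-well plates, one dose, 48 hours. Percent growth reported; active if below 10.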 Active and inactive are the calls of the source.
Assays:
Assay in all cases: NCI-60 one-dose screen, 48 h (100 = growth as untreated, 0 = no growth, -100 = all killed)
Details in all cases: 10 µM unless noted
[1] = system: NCI-H23 lung
[2] = system: NCI-H226 lung
[3] = system: NCI-H322M lung
[4] = system: HOP-62 NSCLC
[5] = system: NCI-H460 lung
[6] = system: HOP-92 NSCLC
[7] = system: NCI-H522 lung
[8] = system: A549/ATCC NSCLC
[9] = system: 786-0 renal
[10] = system: COLO 205 colon
[11] = system: DU-145 prostate
[12] = system: K-562 leukemia
[13] = system: MALME-3M melanoma
[14] = system: MDA-MB-231 breast
[15] = system: RXF 393 renal
[16] = system: SF-268 CNS
[17] = system: SF-295 CNS
[18] = system: SF-539 CNS
[19] = system: M14 melanoma
[20] = system: UACC-257 melanoma

Measured: growth

CCC1C[N+]2=C(c3cc(OC)c(OC)cc3CC2)c2c1cc1n2CCc2cc(OC)c(OC)cc2-1 (configuration not stated)
active: [6] -2.62% | [10] -35.4%
inactive: [1] 43% | [2] 65.7% | [3] 98.6% | [4] 55.9% | [5] 21.5% | [7] 17% | [8] 56.9% | [9] 66.3% | [11] 49% | [12] 21.5% | [13] 29.9% | [14] 46.1% | [15] 88.7% | [16] 33.3% | [17] 63.6% | [18] 31.9% | [19] 36.1%

CC(C)(C)c1ccc(CCO)cc1
inactive: [1] 97.5% | [2] 91.8% | [3] 84.5% | [4] 97.5% | [5] 109% | [6] 100% | [7] 85.4% | [8] 103% | [9] 98.2% | [10] 110% | [11] 114% | [12] 91.3% | [13] 82.5% | [14] 102% | [15] 117% | [16] 104% | [17] 88.7% | [18] 88.6% | [20] 97.2% | [19] 104%

O=C(CCl)N(c1ccccc1)c1ccccc1
active: [7] -29.7%
inactive: [1] 98.1% | [2] 102% | [3] 95% | [4] 105% | [5] 111% | [6] 78.5% | [8] 103% | [9] 108% | [10] 111% | [11] 110% | [12] 105% | [13] 98.6% | [14] 114% | [15] 104% | [16] 105% | [17] 103% | [18] 108% | [20] 94.1% | [19] 95.9%

CN(C)CCN(C)CC(C)(C)C(=O)/C=C/c1ccc(Cl)c(Cl)c1
active: [1] -83.2% [100 µM] | [2] -64.1% [100 µM] | [3] -98.4% [100 µM] | [4] -92.9% [100 µM] | [5] -72.8% [100 µM] | [6] -89.4% [100 µM] | [7] -89.5% [100 µM] | [8] -82% [100 µM] | [9] -93.6% [100 µM] | [10] -90.3% [100 µM] | [11] -99.2% [100 µM] | [12] -21.1% [100 µM] | [13] -95.5% [100 µM] | [14] -98% [100 µM] | [15] -95.1% [100 µM] | [16] -54.8% [100 µM] | [17] -97.9% [100 µM] | [18] -99.3% [100 µM] | [20] -90.4% [100 µM] | [19] -92% [100 µM]

CCCCCCCCCCCC(=O)OC(C)C(=O)NCCCC (configuration not stated)
inactive: [1] 97.3% | [2] 86% | [3] 91.7% | [4] 94% | [5] 105% | [6] 98.1% | [7] 104% | [8] 98.8% | [9] 101% | [10] 109% | [11] 105% | [12] 94.1% | [13] 96.4% | [14] 113% | [15] 107% | [16] 101% | [17] 102% | [18] 108% | [20] 96.4% | [19] 105%

COc1ccc2c(c1OC)OCC(CN(C)C)C2=O (configuration not stated)
active: [7] -81% | [10] -75.2% | [12] -100%
inactive: [1] 104% | [2] 97.6% | [3] 111% | [4] 100% | [5] 122% | [6] 52.1% | [8] 98.9% | [9] 92.7% | [11] 91.9% | [13] 71.5% | [14] 96.7% | [15] 98% | [16] 110% | [17] 96.2% | [18] 97.1% | [20] 99.1% | [19] 98.5%

CCCOS(=O)(=O)c1ccccc1
inactive: [1] 101% | [2] 103% | [3] 102% | [4] 84.6% | [5] 106% | [6] 76.1% | [7] 104% | [8] 111% | [9] 121% | [10] 108% | [11] 118% | [12] 128% | [13] 111% | [14] 107% | [15] 112% | [16] 106% | [17] 113% | [18] 102% | [20] 111% | [19] 115%

CCOC(=O)c1cc(CC)sc1NC(=O)CC(C)=O
inactive: [1] 43.2% | [2] 70.1% | [3] 95.3% | [4] 73% | [5] 50.9% | [6] 59% | [7] 34.4% | [8] 78% | [9] 54.5% | [10] 90.2% | [11] 48.2% | [12] 21.8% | [13] 62.2% | [14] 54.9% | [15] 61.7% | [16] 60.1% | [17] 43.2% | [18] 56.1% | [20] 95.6% | [19] 88.6%

O=C(c1ccccc1)c1cc2ccccc2oc1=O
inactive: [1] 94.5% | [2] 86.3% | [3] 97.7% | [4] 88.6% | [5] 117% | [6] 51.3% | [7] 95% | [8] 95.9% | [9] 102% | [10] 119% | [11] 114% | [12] 111% | [13] 90.4% | [14] 79.5% | [15] 90% | [16] 101% | [17] 113% | [18] 116% | [20] 96.9% | [19] 104%

O=C(NOC(=O)c1ccccc1)c1ccccc1
inactive: [1] 107% | [2] 106% | [3] 119% | [4] 105% | [5] 97.9% | [6] 101% | [7] 98% | [8] 120% | [9] 93.9% | [10] 117% | [11] 112% | [12] 40.8% | [13] 109% | [14] 111% | [15] 110% | [16] 101% | [17] 112% | [18] 102% | [20] 124% | [19] 104%

CCCCOS(=O)(=O)c1ccccc1
inactive: [1] 104% | [2] 97.9% | [3] 98% | [4] 96.9% | [5] 115% | [6] 122% | [7] 111% | [8] 116% | [9] 101% | [10] 134% | [11] 112% | [12] 106% | [13] 94.5% | [14] 106% | [16] 105% | [17] 120% | [18] 102% | [20] 106% | [19] 112%

CCN1CCCC(Nc2cc(C)nc(/N=C(/N)Nc3ccc(Cl)c(Cl)c3)n2)C1 (configuration not stated)
inactive: [1] 33.2% | [2] 32.2% | [11] 30.3%
active: [3] -17.1% | [4] -7.52% | [5] -18.8% | [6] -68.4% | [7] -69.5% | [8] -25.1% | [9] -82.7% | [10] -77.6% | [12] -69.2% | [13] -70.6% | [14] -56.6% | [15] -81.3% | [16] -54.4% | [18] -73.7% | [20] -84.9% | [19] -77.9%

Cc1cc(N/N=C/c2ccccn2)nc2ccccc12
inactive: [1] 14% | [10] 20.5% | [11] 18.2% | [14] 42%
active: [2] -1.94% | [3] 7.17% | [4] 0.2% | [5] 3.05% | [6] -2.87% | [7] -25.6% | [8] 1.82% | [9] 8.98% | [12] 9.21% | [13] 8.16% | [15] 8.96% | [16] 5.12% | [18] -37.8% | [20] -22.6% | [19] -39.7%

Cc1nnc(N/N=C/c2ccc([N+](=O)[O-])o2)[nH]c1=O
inactive: [1] 22.6% | [2] 16.2% | [3] 16.6% | [4] 11.3% | [5] 11.3% | [7] 17.1% | [8] 28.5% | [9] 14.9% | [11] 19.4% | [12] 10.7% | [14] 28.7% | [16] 19.4% | [20] 33.5% | [19] 26.2%
active: [6] -35.8% | [10] -56.5% | [13] -30.8% | [17] -40.4% | [18] -8.83%

CC(=O)Nc1ccc(C(=O)CCl)cc1
active: [7] -65.4% | [10] 3.3% | [12] 1.75% | [13] -53.9%
inactive: [1] 86.4% | [2] 92.6% | [3] 95.5% | [4] 94% | [5] 80.9% | [6] 62% | [8] 98.7% | [9] 16.9% | [11] 66% | [15] 83.2% | [16] 81.2% | [17] 102% | [18] 56.1% | [20] 86%

CN(Cc1ccccc1)c1ccc(SC#N)cc1
inactive: [1] 89.8% | [2] 111% | [3] 94.7% | [4] 108% | [5] 86.6% | [6] 59.7% | [7] 45.5% | [8] 92% | [9] 79.4% | [10] 66.4% | [11] 103% | [12] 31.8% | [13] 82.4% | [15] 68.3% | [16] 85% | [17] 95.4% | [18] 87.7% | [20] 102% | [19] 84%
